Measured values taken from PubChem BioAssay (NCI).
Compounds without any hit were thinned out: in the full panel of roughly 83,000, 20% have a hit.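 Single-dose data. Exposure time 48 hours. Values below 10 considered active.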 Unmarked numbers belong to inactive results. Activity calls are given as the source filed them.

Assays:
Test in all cases: NCI-60 one-dose screen, 48 h (100 = growth as untreated, 0 = no growth, -100 = all killed)
Details in all cases: 10 µM unless noted
[1] = test system: NCI-H23 lung
[2] = test system: NCI-H226 lung
[3] = test system: NCI-H322M lung
[4] = test system: HOP-62 NSCLC
[5] = test system: NCI-H460 lung
[6] = test system: HOP-92 NSCLC
[7] = test system: NCI-H522 lung
[8] = test system: A549/ATCC NSCLC
[9] = test system: 786-0 renal
[10] = test system: COLO 205 colon
[11] = test system: DU-145 prostate
[12] = test system: K-562 leukemia
[13] = test system: MALME-3M melanoma
[14] = test system: MDA-MB-231 breast
[15] = test system: RXF 393 renal
[16] = test system: SF-268 CNS
[17] = test system: SF-295 CNS
[18] = test system: SF-539 CNS
[19] = test system: UACC-257 melanoma
[20] = test system: M14 melanoma

Structure (SMILES) | growth [1] | growth [2] | growth [3] | growth [4] | growth [5] | growth [6] | growth [7] | growth [8] | growth [9] | growth [10] | growth [11] | growth [12] | growth [13] | growth [14] | growth [15] | growth [16] | growth [17] | growth [18] | growth [19] | growth [20]
Clc1ccc(CNc2c3ccccc3nc3ccccc23)cc1 | 53% | 75.5% | 54.1% | 53% | 16.4% | 25.5% | 66.5% | 39.3% | 35.3% | 8.58% (active) | 54.8% | 4.34% (active) | 39.6% | 54.8% | 29.7% | 67.9% | 59.6% | 30.3% | 76.1% | 53.3%
O=C(NCCCN1CCOCC1)c1cccc(N2C(=O)/C(=C/c3ccc(F)cc3)SC2=S)c1 | 92.5% | 90.4% | 104% | 100% | 107% | 46.7% | 90.3% | 103% | 97.2% | 111% | 101% | 96.2% | 90.4% | 88.9% | 94.2% | 94.1% | 95.5% | 90.6% | 97.2% | 93.8%
CNC(=O)c1cc(Oc2ccc3nc(NC(C)=O)sc3c2)ccn1 | 103% | 101% | 104% | 109% | 104% | 99.9% | 104% | 102% | 94.6% | 105% | 101% | 81.8% | 92.7% | 98.7% | 115% | 97.4% | 95.2% | 94.3% | 102% | 101%
Cc1nc2sc(C(=O)Nc3cccc(Cl)c3C)c(N)c2cc1C(=O)c1ccccc1 | 34.4% | 5.27% (active) | 49.8% | 21.2% | 7.35% (active) | 41.6% | 5.64% (active) | 19.9% | 32.8% | -36% (active) | 11% | 13.5% | 25% | 39% | 3.56% (active) | 29.2% | 1.83% (active) | -7.44% (active) | 63.3% | 6.11% (active)
O=C(NNc1nccc(Nc2ccc(S(=O)(=O)Nc3ccncc3)cc2)n1)c1ccccc1 | 5.18% (active) | 108% | 96.9% | 89.2% | 119% | 103% | 94.5% | 96.8% | 93.8% | 122% | 105% | 107% | 103% | 90.9% | 109% | 95.3% | 104% | 115% | 107% | 91.9%
C#Cc1cccc(Nc2ncnc3ccc(-c4cnc(N)nc4)cc23)c1 | 50% | 53.2% | -7.64% (active) | 28.4% | 37.8% | 15% | 10.5% | 35.9% | 36.3% | 52.6% | 18.9% | 53.2% | 9.03% (active) | 12.8% | -15.3% (active) | 32.7% | 26.2% | 32.4% | 80.7% | 36.8%
Cc1nc2sc(C(=O)Nc3ccccc3)c(N)c2cc1C(=O)c1ccccc1 | 64.4% | 31.3% | 39.4% | 34.5% | 6.08% (active) | 59.8% | 50.2% | 23.7% | 44.4% | -25% (active) | 56.1% | 32.4% | 68.3% | 58% | -0.48% (active) | 47.8% | -9.52% (active) | 33.4% | 49.8% | 39.8%
CCCC(=O)NC(c1ccc2c(c1)OCO2)c1ccc2cccnc2c1O (stereo not given) | 24.1% | 12.2% | 25.9% | 20.4% | 9.17% (active) | 31.4% | -4.35% (active) | 20.8% | 19.8% | 8.58% (active) | 36.5% | 7.6% (active) | 13.4% | 31.2% | 18.3% | 15.8% | 13.9% | 9.93% (active) | 19.1% | 4.9% (active)
O=C(Nc1ccc(-c2nc(N3CCOCC3)c3cccn3n2)cc1)Nc1cccnc1 | 17.2% | -5.75% (active) | 0.902% (active) | -3.37% (active) | 7.47% (active) | -22.5% (active) | 4.32% (active) | 0.989% (active) | -12.7% (active) | 6.07% (active) | 5.28% (active) | 15.2% | -29.9% (active) | -0.801% (active) | -30.5% (active) | 11.9% | -36.4% (active) | -39.8% (active) | -11.7% (active) | -0.739% (active)
O=C1C(Cl)=C(Nc2ccc(O)cc2)C(=O)N1Cc1ccc(Cl)cc1 | 85.2% | 84.5% | 77% | 84.2% | 78.9% | 69.7% | 51.9% | 71.6% | 70.6% | 35.8% | 90.2% | 11.9% | 76.2% | 74.1% | 64.3% | 57.5% | 97.4% | 65% | 70% | 24.2%
Cc1cc2c(O)c(-c3cccc(Cl)c3)c3sc(=O)oc3c2cc1C | 12% | 42.9% | 59.8% | 76.7% | 24.9% | -31.3% (active) | 12.7% | 69.1% | 78.8% | 115% | 48.1% | 17.2% | 58.4% | 53.9% | 63.5% | 48.7% | 66% | 54.3% | 39.6% | 51.9%
CCc1ccc(C(=O)/C=C/C23c4ccccc4C(c4ccccc42)C2C(=O)NC(=O)C23)cc1 (stereo not given) | 15.9% | 42.3% | 15.8% | -3.98% (active) | 5.14% (active) | -17% (active) | -12.6% (active) | 21.5% | -12.8% (active) | -25.9% (active) | 12.6% | 8.82% (active) | -59.9% (active) | 9.93% (active) | -48.7% (active) | 26.5% | 12.9% | 11% | 27.8% | -8.91% (active)
N#Cc1c(-c2cccs2)cc(-c2cccnc2)[nH]c1=O | 102% | 98.5% | 96.8% | 90.3% | 110% | 104% | 98.7% | 97.8% | 103% | 97.2% | 109% | 98.2% | 104% | 105% | 101% | 100% | 101% | 95.5% | 97.1% | 106%
O=C1/C(=C/c2ccc(Cl)c(Cl)c2)CN(C(=O)C(Cl)Cl)C/C1=C\c1ccc(Cl)c(Cl)c1 | -66.3% (active) | -31.2% (active) | -22.8% (active) | -21.8% (active) | -55.8% (active) | -53% (active) | -35.1% (active) | 7.18% (active) | -90.7% (active) | -47.1% (active) | -76.1% (active) | 0.245% (active) | -57.6% (active) | -34.2% (active) | -80% (active) | -64.7% (active) | -79.7% (active) | -93.2% (active) | -11.4% (active) | -66.9% (active)
O=C(CCCCC1CCSS1)Nc1ncnc2n[nH]c(-c3ccc(Oc4ccccc4)cc3)c12 (stereo not given) | 59.2% | 94.2% | 79.5% | 65.6% | 2.83% (active) | 97.9% | 70.3% | 37% | 117% | 88.9% | 65.6% | 9.6% (active) | 109% | 68.3% | 113% | 72.4% | 102% | 106% | 95.2% | -62.8% (active)
